High-throughput results: PubChem, National Center for Advancing Translational Sciences (NCATS)
ELG1 DNA repair: blocks ELG1-dependent DNA repair in HEK293T cells. Potency, µM (highest dose often 46.1 µM), inactives show at the top dose activity change, negative = inhibition, actives largely listed as inhibitors. hit rate 2.3% among 330,000. HEK293T ELG1-luciferase reporter, luminescence, 16 h; DNA damage induced by 5-fluorouridine; note: % is set by controls: 0 for no effect and ±100 for the full control effect; nearly all actives have a fitted effect of over 55% in size
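Overnight (16 hr) co-exposure of 2,000 cells/well to 5-fluorouridine and compound at 37 °C preceded detection. Luciferase was quantified via ONE-Glo luminescence; loss of signal denotes inhibition.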
SMN2 splice up: enhancers of SMN2 splice variant expression; hit rate 2.8% among 210,000; HEK293 SMN2-luciferase splicing reporter, luminescence, 30-36 h; Potency, µM (highest dose often 46.1 µM), for inactives: at the highest dose activity change, positive = activation, hits mostly activators; note: % of control where 0% means no effect; nearly all actives have a fitted effect of over 55% in size
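HEK293 cells carry an SMN2 […]–luciferase reporter in which exon 7 inclusion puts luciferase in frame. Cells were plated 10-12 h before compound addition, then incubated 30-36 h at 37C. ONE-Glo luminescence was read; sodium butyrate at 4.5 mM final served as control.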
Rab9 promoter act: Rab9 promoter activation | Huh7 Rab9 promoter-luciferase reporter, luminescence, 24 h | Potency, µM (doses to about 9.22 µM), for the others: at the top dose activation, negative = inhibition, hits mostly activators | hit rate 2.8% among 320,000; note: % of control where 0% means no effect; nearly all actives have a fitted effect of over 60% in size
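Luminescence from Amplite-detected luciferase (10 minutes, ambient) reports Rab9 promoter activation. Before that, stable Rab9-luciferase Huh7 cells (1500/well, reduced-serum OP-MEM I plus 10% FBS) were exposed to compound for 24 hours at 37C.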
ELG1 genotoxic: induces genotoxicity in HEK293T cells with luciferase-tagged ELG1 | Potency, µM (top dose mostly 46 µM), without a hit: at the top dose activity change, positive = activation, actives largely listed as activators | hit rate 1.3% among 330,000 | AID 504466 | HEK293T ELG1-luciferase reporter, luminescence, 16 h; note: % of control where 0% means no effect; nearly all actives have a fitted effect of over 60% in size
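HEK293T cells expressing luciferase-tagged ELG1 were treated with compound or DMSO for 16 hr at 37°C. Luciferase activity was then read after 30 min with ONE-Glo at room temperature; rising signal flags genetic stress.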
FLuc counter: counter-screen for miR-21 project: firefly luciferase inhibitors or activators; P08659; AID 588342; purified FLuc, Km substrates, luminescence inhibition; Potency, µM (series often up to 57.5 µM), for inactives: at the top dose activity change, negative = inhibition, usual class: inhibitors; hit rate 6.9% among 360,000;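 note: plate controls were vehicle for no effect and reference inhibitor for full effect; nearly all actives have a fitted effect of over 55% in size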
Target sequence (P08659 whole entry, looked up): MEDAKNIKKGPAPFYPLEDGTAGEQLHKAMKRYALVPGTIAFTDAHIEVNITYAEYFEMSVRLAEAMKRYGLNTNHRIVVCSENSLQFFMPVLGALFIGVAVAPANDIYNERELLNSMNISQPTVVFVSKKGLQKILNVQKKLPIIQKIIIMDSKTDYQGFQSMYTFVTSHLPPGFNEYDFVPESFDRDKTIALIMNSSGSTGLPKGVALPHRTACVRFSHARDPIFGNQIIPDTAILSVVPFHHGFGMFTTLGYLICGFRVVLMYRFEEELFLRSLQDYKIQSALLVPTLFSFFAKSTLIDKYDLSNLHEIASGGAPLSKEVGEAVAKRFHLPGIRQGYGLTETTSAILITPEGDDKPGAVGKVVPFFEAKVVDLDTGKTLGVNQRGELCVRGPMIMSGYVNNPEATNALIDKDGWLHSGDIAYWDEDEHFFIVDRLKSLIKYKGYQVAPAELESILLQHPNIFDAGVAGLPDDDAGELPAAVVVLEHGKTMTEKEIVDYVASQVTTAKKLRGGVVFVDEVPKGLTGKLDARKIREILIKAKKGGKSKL
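Biochemical qHTS of compounds, final roughly 60 µM downward over six points, against 10 nM purified firefly luciferase using Km concentrations of substrates (10 uM D-luciferin, 10 uM ATP) in Tris acetate pH 7.5 buffer; luminescence output.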
NPC1 prom act: activators of NPC1 promoter; hit rate 2.4% among 320,000; Potency, µM (series often up to 9.22 µM), without a hit: at the highest dose activation, usual class: activators; Huh7 NPC1 promoter luciferase reporter, 24 h; note: % of control where 0% means no effect; nearly all actives have a fitted effect of over 60% in size
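NPC1 promoter–luciferase Huh7 cells; 24 h compound; luminescence.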
An asterisk follows results filed as active; ? = inconclusive; . = no result shown; [ ] = remark or other dose. Rows were chosen to be rich in hits. Some 9.2% of all compounds tested hit in one or more screens of this group. Calls come from the whole dose curve; as a rule, active = well fitted curve in the direction sought with a large enough effect; inconclusive = small, poorly fitted or top-dose-only effect, or another doubt; inactive = no such curve, though single readings can be large; an effect the other way counts as inactive or inconclusive. Potency is the fitted concentration of half-maximal effect.

SMILES	ELG1 DNA repair	SMN2 splice up	Rab9 promoter act	ELG1 genotoxic	FLuc counter	NPC1 prom act
CCOc1ccc(NS(=O)(=O)c2cc(C(=O)N3CCC3)ccc2Cl)cc1	14%	.	-3%	1%	1%	-5%
Cc1cc2nn(-c3ccc(F)cc3)nc2cc1N	?	.	3.2µM*	1.6µM*	0.76µM*	2.5µM*
CCOc1ccccc1N1CCN(C(=O)c2ccc(Cl)c(S(=O)(=O)N3CCCCC3)c2)CC1	23µM*	.	-12%	-6%	4%	-6%
Cc1nnc(NC(=O)c2ccco2)s1	?	6%	2%	7%	0%	-1%
CC(C)N(CCCNC(=O)Cn1ncc2c([nH]c3ccccc32)c1=O)Cc1ccccc1	3%	.	3%	-1%[9.26 µM]	-2%	3%
Cc1ccc(-c2nc3ncccn3c2Nc2ccc3c(c2)OCCO3)cc1	?	-1%	0%	14%	?	0%
COc1ccc(CNC(=O)C(c2ccco2)N(Cc2ccccc2)C(=O)Cc2cccs2)cc1 (stereo unspecified)	18µM*	12%	-1%	-10%	0%	-1%
Cc1ccc(Nc2ncnc3c2nc2n3CCCC2)cc1F	.	.	.	.	13µM*	.
CCOc1cc(/C=C2/C(=N)N3C(=NC2=O)SN=C3S(=O)(=O)CC)ccc1OC(=O)c1ccco1	-2%	.	-1%	3%	-21%	3%
O=C1c2ccccc2C(=O)N1CCCc1c[nH]c2ccccc12	?	0%	18%	-2%	-18%	3%
N#C/C(=C\c1cc(Br)c(O)c(Br)c1)c1nc2ccccc2c(=O)[nH]1	.	-7%	.	.	15µM*	.
O=C(O)c1cccc(-c2nnn(Cc3ccccc3Cl)n2)c1	?	1.6µM*	0.4µM*	?	3µM*	0.45µM*
c1ccc(Sc2ncnc3c2oc2ccccc23)cc1	?	?	?	?	8.5µM*	?
CCN(CC)CCN(Cc1cc2cc(C)cc(C)c2[nH]c1=O)C(=S)NCc1ccco1	-34%	-10%	-9%	-4%	4%	-2%
Cc1ccccc1Nc1nc(N)nc(CSc2nnnn2C)n1	?	13µM*	2.5µM*	?	?	3.5µM*
c1cc2c(cc1-c1[nH]ncc1CN1C[C@H]3CC[C@H]1C3)OCO2	-9%	.	-2%	0%	1%	-4%
Cc1c(NN=C(C#N)C#N)c(=O)n(-c2ccccc2)n1C	5.8µM*	9%	-2%	-13%	-14%	-5%
COc1cc(OC)c2c(=O)cc(-c3cccnc3)oc2c1	?	.	1%	?	?	-3%
COC(=O)c1c(C)sc(-c2c(-c3cccc(Cl)c3)[nH]c3c2c(=O)[nH]c(=O)n3C)c1O	.	.	.	.	-6%	.
COc1cc(NC(=O)C2=C(N3CCOCC3)/C(=C\c3ccc(Cl)cc3Cl)CC2)cc(OC)c1OC	21µM*	14%	-4%	-1%	2%	-3%
CN(C(=O)CSc1nnc(-c2cccs2)n1C1CC1)C1CCS(=O)(=O)C1 (stereo unspecified)	0%	.	0%	1%	7%	-1%
O=C(Nc1nc2ccccc2[nH]1)NC1CCCCC1	?	.	0.4µM*	2.6µM*	1.5µM*	0.45µM*
O=C(CSc1nc2ccccc2nc1Cc1ccc(Cl)cc1)N1CCCc2ccccc21	.	.	.	.	2%	.
O=C(c1ccc2c3n(nc2c1)-c1ccc(Cl)cc1CO3)N1CCCCC1	?	.	1.8µM*	?	5.4µM*	2.2µM*
Nc1ccc2oc(-c3cccc(Br)c3)nc2c1	?	14µM*	1.1µM*	2µM*	2.7µM*	1.1µM*
SMILES	ELG1 DNA repair	SMN2 splice up	Rab9 promoter act	ELG1 genotoxic	FLuc counter	NPC1 prom act
CCOC(=O)c1sc2nc(C)nc(NCc3ccc(Cl)cc3)c2c1C	12µM*	.	-7%	-6%	1%	-5%
CCCc1nc2sc3ccccc3c(=O)c2c(=O)n1Cc1ccc(OC)cc1	23µM*	.	1%	-1%	?	12%
O=C(NC(n1ccc(=O)[nH]c1=O)C(Cl)(Cl)Cl)C12CC3CC(CC(C3)C1)C2 (stereo unspecified)	-6%	.	1%	3%	2%	11%
O=C(Nc1ccc(S(=O)(=O)N2CCOCC2)cc1)c1cccs1	-29%	2%	-2%	-2%	6%[2.3 µM]	-1%
O=C(CC(SCCO)c1ccc2c(c1)OCO2)c1ccco1 (stereo unspecified)	19%	-5%	?	?	4.8µM*	?
Cc1nnc(N/N=C/c2cccc(OCc3ccc(Cl)c(Cl)c3)c2)n1N	?	4%[1.84 µM]	?	5%	17µM*	21%
O=C(Nc1ccc2[nH]ccc2c1)c1ccc(F)cc1	?	.	0.5µM*	?	1.5µM*	0.4µM*
Cc1ccc(C(=O)OC(C)C(=O)Nc2ccc(Cl)cn2)s1 (stereo unspecified)	-1%	.	0%	0%	1%	7%
O=C(c1ccco1)N1CCN(c2ncnc3c(-c4ccccc4)nsc23)CC1	?	11%	2.8µM*	-2%	11µM*	3.2µM*
C/C(Cl)=C/CSc1nn2c(=O)c3ccccc3nc2s1	?	27%	?	?	12µM*	?
O=[N+]([O-])/C(C(Cl)=C(Cl)Cl)=C(/Sc1ccccc1)N1CCCCC1	?	.	-3%	2%	1%	-2%
CCOC(=O)c1cnc(-n2nc(C)cc2C)nc1Nc1ccc2c(c1)OCO2	?	-3%	3%	-2%	3%	1%
C/C=N/NC(=O)c1cc(Br)ccc1O	2%	-10%	-3%	-1%	6%	1%
COc1cccc(C(=O)Nc2cnn(C(C)C)c2)c1	?	.	2.5µM*	?	?	?
CCC(CC)Nc1ccc(C(CC(N)=O)NC(=O)c2ccccc2)cc1[N+](=O)[O-] (stereo unspecified)	?	.	-5%	0%	1%	-1%
O=C(NCc1ccco1)C1CCN(C(=O)c2cc3sccc3n2Cc2ccc(Cl)cc2)CC1	18µM*	-62%	1%	-14%	0%	0%
Cc1nc(C)c(C(=O)N/N=C/c2c[nH]c3ccccc23)s1	?	11%	-6%	9%	?	-4%
Cc1ccc(CN2CCN(/N=C\c3cccc([N+](=O)[O-])c3)CC2)cc1	3%	-45%	-2%	-5%	2%	-4%
Cc1cccc(-c2nc(Cn3c(SCc4cc(C)ccc4C)nc4ccncc43)c(C)o2)c1	.	2%	.	.	-17%	.
O=C(c1ccco1)N1N=C(c2cccs2)CC1c1cc([N+](=O)[O-])ccc1O (stereo unspecified)	4%	.	0%	10%	17µM*	11%
O=C(CCl)Nc1cccc(Oc2ccccc2)c1	-19%	-29%	-3%	-1%	17µM*	-27%
COc1ccc(NC(=O)/C(C#N)=C\c2ccc(N3CCOCC3)o2)cc1	?	.	?	9%	1.9µM*	?
CC1CC(C)CN(CCCNC(=O)CN2C(=O)CSc3ccc(S(=O)(=O)N4CCOCC4)cc32)C1 (stereo unspecified)	0%	.	-3%	0%	-1%	-2%
